Measured values reported in PubChem BioAssay AID1159580 (chemical genetic matrix, 2015).
Where “and” joins values, the source holds several entries; their conditions need not be identical. Identical values can stand only once. Out of some 5,500 compounds screened, about 2,000 (36%) were called active. About 18% were inconclusive and are not listed. Rule as the data show it: active = normalized growth mostly below about 0.91 (no sharp cut-off); inconclusive = no clear call, values can overlap the other calls; inactive = mostly above about 0.92. This is one part of the list.

Experiment: chemical genetic growth profiling, strain panel (AID 1159580);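 also: tested at 20 µM; growth read once vehicle control cultures reached saturation at 30 °C; 1 = growth at the plate median or of vehicle wells; lower values mean less growth of the strain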
Conditions: S. cerevisiae deletion strains, growth OD

Measured: normalized growth

CC1=NCCc2c1[nH]c1cc(O)ccc21
inactive: locus YAL013W, strain DEP1, stronger effect = lower value 0.99 | locus YAL021C, strain ccr4, stronger effect = lower value 0.923 | locus YAL026C, strain drs2, stronger effect = lower value 0.987 | locus YAL030W, strain snc1, stronger effect = lower value 0.984 | locus YBL061C, strain skt5, stronger effect = lower value 0.995 | locus YBR009C, strain hhf1, stronger effect = lower value 0.97 | locus YBR021W, strain FUR4, stronger effect = lower value 0.989 | locus YBR023C, strain chs3, stronger effect = lower value 0.994 | locus YBR171W, strain sec66, stronger effect = lower value 0.993 | locus YBR229C, strain ROT2, stronger effect = lower value 0.955 | locus YBR231C, strain swc5, stronger effect = lower value 1.02 | locus YBR279W, strain paf1, stronger effect = lower value 0.995 | locus YCL011C, strain gbp2, stronger effect = lower value 0.963 | locus YCL016C, strain dcc1, stronger effect = lower value 0.967 | locus YCL029C, strain bik1, stronger effect = lower value 0.994 | locus YCL069W, strain vba3, stronger effect = lower value 0.976 | locus YCR088W, strain abp1, stronger effect = lower value 0.99 | locus YDL005C, strain med2, stronger effect = lower value 0.995 | locus YDL035C, strain GPR1, stronger effect = lower value 0.992 | locus YDL040C, strain nat1, stronger effect = lower value 0.993 | locus YDL074C, strain BRE1, stronger effect = lower value 0.997 | locus YDL101C, strain DUN1, stronger effect = lower value 0.978 | locus YDL134C, strain PPH21, stronger effect = lower value 0.988 | locus YDL185W, strain tfp1, stronger effect = lower value 0.993 | locus YDL192W, strain arf1, stronger effect = lower value 0.992 | locus YDR001C, strain nth1, stronger effect = lower value 0.971 | locus YDR069C, strain doa4, stronger effect = lower value 0.986 | locus YDR101C, strain arx1, stronger effect = lower value 0.997 | locus YDR137W, strain rgp1, stronger effect = lower value 0.98 | locus YDR150W, strain NUM1, stronger effect = lower value 0.972 | locus YDR159W, strain sac3, stronger effect = lower value 1.02 | locus YDR162C, strain NBP2, stronger effect = lower value 0.99 | locus YDR195W, strain ref2 0.953 | locus YDR297W, strain sur2, stronger effect = lower value 0.996 | locus YDR318W, strain mcm21, stronger effect = lower value 0.994 | locus YDR334W, strain swr1, stronger effect = lower value 0.97 | locus YDR335W, strain msn5, stronger effect = lower value 0.986 | locus YDR388W, stronger effect = lower value 1 | locus YDR392W, strain spt3, stronger effect = lower value 0.93 | locus YDR502C, strain sam2, stronger effect = lower value 0.984 | locus YEL003W, strain gim4, stronger effect = lower value 0.994 | locus YEL037C, strain rad23, stronger effect = lower value 0.978 | locus YEL061C, strain CIN8 (second series), stronger effect = lower value 0.985 | locus YEL061C, strain CIN8, stronger effect = lower value 0.988 | locus YER015W, strain faa2, stronger effect = lower value 0.975 | locus YER016W, strain bim1, stronger effect = lower value 0.993 | locus YER110C, stronger effect = lower value 0.974 | locus YER111C, strain swi4, stronger effect = lower value 0.995 | locus YER155C, strain BEM2 (second series), stronger effect = lower value 1.03 | locus YER155C, strain BEM2, stronger effect = lower value 1.01 | locus YER167W, strain BCK2, stronger effect = lower value 1 | locus YFR010W, strain ubp6, stronger effect = lower value 0.983 | locus YGL078C, strain dbp3, stronger effect = lower value 0.991 | locus YGL086W, strain mad1, stronger effect = lower value 0.987 | locus YGL167C, strain pmr1, stronger effect = lower value 0.976 | locus YGL173C, strain kem1, stronger effect = lower value 0.991 | locus YGL227W, strain vid30, stronger effect = lower value 0.99 | locus YGL240W, strain doc1, stronger effect = lower value 1 | locus YGL248W, strain PDE1, stronger effect = lower value 0.99 | locus YGL253W, strain hxk2, stronger effect = lower value 0.985 | locus YGR078C, strain PAC10, stronger effect = lower value 1.01 | locus YGR135W, strain pre9, stronger effect = lower value 0.992 | locus YGR229C, strain SMI1, stronger effect = lower value 1.01 | locus YGR252W, strain gcn5, stronger effect = lower value 0.932 | locus YHR013C, strain ard1, stronger effect = lower value 0.95 | locus YHR027C, strain rpn1, stronger effect = lower value 0.966 | locus YHR030C, strain SLT2, stronger effect = lower value 0.995 and 1.01 | locus YHR079C, strain IRE1 (second series), stronger effect = lower value 0.995 | locus YHR079C, strain IRE1, stronger effect = lower value 1.01 | locus YHR094C, strain hxt1, stronger effect = lower value 0.99 | locus YHR129C, strain ARP1, stronger effect = lower value 1 | locus YHR142W, strain chs7, stronger effect = lower value 0.968 | locus YHR200W, strain rpn10, stronger effect = lower value 0.991 | locus YIL066C, strain RNR3, stronger effect = lower value 0.975 | locus YIL073C, strain SPO22, stronger effect = lower value 0.992 | locus YIL125W, strain kgd1, stronger effect = lower value 0.988 | locus YIR030C, strain dcg1, stronger effect = lower value 0.985 | locus YJL092W, strain hpr5, stronger effect = lower value 0.965 | locus YJL095W, strain BCK1 (second series), stronger effect = lower value 0.983 | locus YJL095W, strain BCK1, stronger effect = lower value 1.05 and 1.01 | locus YJL115W, strain asf1, stronger effect = lower value 0.956 | locus YJL129C, strain trk1, stronger effect = lower value 1.01 | locus YJL134W, strain LCB3, stronger effect = lower value 0.986 | locus YJL154C, strain vps35, stronger effect = lower value 0.977 | locus YJL164C, strain tpk1, stronger effect = lower value 0.95 | locus YJL166W, strain qcr8, stronger effect = lower value 1.01 | locus YJL168C, strain set2, stronger effect = lower value 0.999 | locus YJL187C, strain SWE1 (second series), stronger effect = lower value 0.991 | locus YJL187C, strain SWE1, stronger effect = lower value 0.989 | locus YJR043C, strain POL32, stronger effect = lower value 1.01 | locus YJR066W, strain TOR1, stronger effect = lower value 0.934
